Measured values published in PubChem BioAssay AID2435 (The Scripps Research Institute Molecular Screening Center, 2010).
The whole screen tested about 320,000 compounds, of which about 1,000 (0.31%) were called active. For the sample, actives were picked, then their nearest neighbours and some compounds at random. A number with no mark means an inactive call.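 How the source made its calls: active means activation above the mean of all tested compounds plus 3 SD, cutoff set per screening run (cut at about 20% in these data); inactive means the rest.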

These compounds were tested against Oxytocin receptor (Homo sapiens) (UniProt P30559) (assay: human OXTR agonists, primary screen, fluorescence, CHO-OTR cells, Fluo-8 calcium (AID 2435;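 further: peak over basal fluorescence ratio from a 100 s FLIPR kinetic read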)). Conditions: Fluo-8 calcium fluorescence, at 3 µM, stronger effect = higher value, normalized: DMSO 0%, oxytocin 100%.
Chain of Oxytocin receptor (Homo sapiens) (P30559 whole entry, looked up): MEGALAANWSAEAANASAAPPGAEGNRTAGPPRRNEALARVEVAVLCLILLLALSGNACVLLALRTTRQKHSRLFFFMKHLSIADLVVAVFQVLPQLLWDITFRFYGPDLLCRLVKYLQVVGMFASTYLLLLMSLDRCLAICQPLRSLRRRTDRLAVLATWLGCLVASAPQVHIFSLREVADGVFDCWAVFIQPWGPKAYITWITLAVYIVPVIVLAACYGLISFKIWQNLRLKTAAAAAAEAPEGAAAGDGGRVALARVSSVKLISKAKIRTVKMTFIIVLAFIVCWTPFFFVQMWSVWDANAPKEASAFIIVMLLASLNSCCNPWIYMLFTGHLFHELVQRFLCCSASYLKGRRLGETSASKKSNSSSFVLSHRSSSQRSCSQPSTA

First: Nc1ncnc2c1ncn2[C@@H]1O[C@H](CNCc2cccn2-c2nccs2)[C@@H](O)[C@H]1O
Second: C=CCOc1cccc(C2C(C(=O)c3ccc(C)o3)=C(O)C(=O)N2CCCn2ccnc2)c1 (stereo not given)
The activation of the first is higher: -0.14% for the first, -0.44% for the second.

Compared with `Cc1onc(-c2ccccc2)c1C(=O)Nc1ccccc1C#N`, `Cc1ccc(CNC(=O)c2c(-c3ccccc3)noc2C)cc1` is lower in activation: -1.5% for the first, -1.84% for the second.

First: Cc1onc(-c2c(Cl)cccc2Cl)c1C(=O)NNC(=O)c1c(-c2c(Cl)cccc2Cl)noc1C
Second: CCc1noc(C)c1C(=O)NNC(=O)c1ccc(F)cc1
The activation of the first is lower: -1.38% for the first, 0.43% for the second.

First: O=C(Nc1ccc(-n2ccnc2P(=O)(O)c2ccccc2)cc1)c1ccccc1Br
Second: CCC(C(=O)OCC(=O)Nc1ccc(C(=O)Nc2ccc(OC)cc2)cc1)c1ccccc1 (stereo not given)
The activation of the first is lower: -0.12% for the first, 5.16% for the second.

Going from `Cc1csc2nc(O)c(C(=O)NCCN3CCOCC3)c(=O)n12` to `CC1CCCN(CCCNC(=O)CN2C(=O)COc3ccc(S(=O)(=O)N4CCOCC4)cc32)C1` (stereo not given), the activation rises from 0.15% to 0.7%.

Going from `Cc1cc(C)c(S(=O)(=O)N2C=CC(C(F)(F)F)=NCC2)c(C)c1` to `Cc1cc(S(=O)(=O)N2CCOCC2)ccc1OCC(=O)Nc1cccc(C(F)(F)F)c1`, the activation rises from 0.69% to 0.91%.

Compared with `CN(CCc1ccccc1)C(=O)c1cccc(NC(=O)Cc2ccc([N+](=O)[O-])cc2)c1`, `O=C(Nc1ccc2ccccc2c1)/C(=C/c1cccc(Br)c1)NC(=O)c1ccco1` is lower in activation: 13.1% for the first, 0.36% for the second.

First: CCCc1cc(=O)[nH]c(SCC(=O)N2CCN(S(=O)(=O)c3ccc(C)cc3C)CC2)n1
Second: Cn1c(=O)c(=O)n(C)c2cc(S(=O)(=O)CCC(=O)N3CCCCC3)ccc21
The activation of the first is lower: -1.06% for the first, -0.07% for the second.

Compared with `COC(=O)C1(S(=O)(=O)C2(C(=O)OC)CCCC2)CCCC1`, `CC(=O)Nc1ccc(S(=O)(=O)N(C)c2ccc(OCC(=O)OCC(=O)N3CCCCC3)cc2)cc1` is higher in activation: -0.45% for the first, 0.24% for the second.

First: COc1cc(/C=C(\C#N)c2nc3c(s2)CC(C)CC3)ccc1O (stereo not given)
Second: CC1CCc2[nH]c3ccc(C(=O)N(C)CC(=O)Nc4cccc(F)c4)cc3c2C1 (stereo not given)
The activation of the first is higher: 12.7% for the first, 2.82% for the second.

Compared with `CCOc1cc(-c2cc(-c3ccc(NC(C)=O)cc3)nc(N)c2C#N)ccc1O`, `Cc1nc(C(=O)Nc2ccc(Cl)cc2)sc1C1(C)CC(c2ccccc2)=NO1` (stereo not given) is lower in activation: 1.58% for the first, 0.47% for the second.

First: Cc1cccc(NC(=O)C(C)N2C(=O)C3C4CC(C(Br)C4Br)C3C2=O)c1 (stereo not given)
Second: COC(=O)c1nn(-c2cccc(Cl)c2)ccc1=O
The activation of the first is higher: 8.44% for the first, 0.3% for the second.

Compared with `CN(CC(=O)Nc1ccc(OC(F)(F)F)cc1)C(=O)C1CCC1`, `Cc1ccc(OCC(=O)NNC(=S)NCc2ccccc2)cc1` is lower in activation: 3.13% for the first, -1.15% for the second.

First: Cc1ccc(OCC(=O)NCCCNC(=O)c2ccco2)cc1C
Second: COc1cc(OC)cc(C(=O)NCC(=O)OCC(=O)NC(C)CCc2ccccc2)c1 (stereo not given)
The activation of the first is higher: 0.98% for the first, -0.13% for the second.

Compared with `Cc1ccc(C(=O)NNC(=O)C(C)Oc2ccc3ccccc3c2)o1` (stereo not given), `Cc1cc(N2C(=O)C(O)=C(C(=O)c3ccc(C)o3)C2c2ccc(OCc3ccccc3)cc2)no1` (stereo not given) is lower in activation: 1.07% for the first, 0.01% for the second.

First: COc1ccc(Cn2c(O)c(/C=C3/C=CC=N3)c(=O)[nH]c2=O)cc1
Second: COc1ccc(N2C(=O)c3cccc4cccc(c34)C2=O)nn1
The activation of the first is higher: -0.07% for the first, -0.24% for the second.

Compared with `CN(C)CCN(C(=O)C1=COCCO1)c1nc2ccc(Cl)cc2s1`, `CN(C)CCCN(C(=O)c1ccc(S(=O)(=O)N2CCCCCC2)cc1)c1nc2cc3c(cc2s1)OCCO3` is higher in activation: 1.72% for the first, 3.02% for the second.

Going from `Cc1nn(Cc2ccccc2)c(C)c1CNC(=O)c1ccc(F)c(S(=O)(=O)N2CCOCC2)c1` to `CSc1ncccc1C(=O)Nc1cccc(S(=O)(=O)N2CCOCC2)c1`, the activation rises from 3.05% to 3.66%.

First: Cc1ccc2c(c1)N(CC(=O)N1CCCc3ccccc31)C(=O)C(C)O2 (stereo not given)
Second: CCCn1nc(C(=O)N2CCCc3ccccc32)c2ccccc2c1=O
The activation of the first is higher: -1.51% for the first, -1.8% for the second.

First: Cc1nc(-c2ccc(Cl)cc2)sc1C1(C)CC(c2ccccc2F)=NO1 (stereo not given)
Second: O=C(Cn1c(-c2ccc(Cl)cc2)noc1=O)N1CCN(c2ccccc2F)CC1
The activation of the first is lower: -0.58% for the first, 2.36% for the second.

First: COCC(C)NC(=O)CSc1nc2nn(-c3ccccc3)c(=O)c-2c2n1CCCCC2 (stereo not given)
Second: O=C(CN1C(=O)NC2(CCCCC2)C1=O)NCCc1c[nH]c2ccccc12
The activation of the first is lower: -0.74% for the first, 0.26% for the second.

First: O=C(C1CCCO1)N(Cc1ccccc1)c1ccccc1 (stereo not given)
Second: OCCN(Cc1ccccc1)Cc1ccc(Cl)cc1
The activation of the first is lower: -1.09% for the first, -0.86% for the second.

Compared with `O=C(CCc1ccccc1)Nc1ncc([N+](=O)[O-])s1`, `O=C(Cc1c(F)cccc1Cl)Nc1ncc([N+](=O)[O-])s1` is lower in activation: 12.4% for the first, 8.99% for the second.

Going from `CCC(C(=O)Nc1ccc2c(c1)OCCO2)c1ccccc1` (stereo not given) to `Cc1cc(C)cc(OCC(=O)NC(C)c2ccccc2)c1` (stereo not given), the activation falls from 0.44% to -2.21%.

Compared with `CCCc1nc2ccccc2c(C(=O)OCc2nnc(-c3cc(OC)c(OC)c(OC)c3)o2)c1CC`, `O=C(O)c1ccc2c3c(cccc13)C(=O)N(OS(=O)(=O)c1ccccc1)C2=O` is lower in activation: 0.34% for the first, 0.06% for the second.

Going from `C=CCNC(=O)/C=C/c1ccc(C(C)C)cc1` to `CCN(CC)CCCNC(=O)CCc1ccccc1`, the activation rises from -2.22% to -0.47%.

Compared with `OCCCC1CCCCN1Cc1nc(Cc2ccccc2Cl)no1` (stereo not given), `Cc1nn(C)cc1C(=O)c1ccccc1` is lower in activation: 1.04% for the first, -1.25% for the second.

Going from `COC(=O)CN(c1nc(C)c(Cl)c(OC)n1)S(=O)(=O)c1ccc(C)cc1` to `Cc1ccc(S(=O)(=O)N(CC(=O)NN=C2CCN(C)CC2)c2ccc(F)cc2)cc1`, the activation rises from -1.64% to -1.6%.

First: NS(=O)(=O)c1ccc(CNC(=O)c2cccc(S(=O)(=O)N3CCc4ccccc43)c2)cc1
Second: CN(C)CCCN(C(=O)c1ccc(S(=O)(=O)N2CCCc3ccccc32)cc1)c1nc2ccc(F)cc2s1
The activation of the first is lower: -0.73% for the first, 15.5% for the second.

Compared with `N#C/C(=C/c1ccc(N2CCOCC2)o1)C(=O)N1CCOCC1`, `Cc1cccc(OCCC(=O)Nc2cc(S(=O)(=O)N3CCCCC3)ccc2N2CCOCC2)c1` is lower in activation: 4.33% for the first, -0.97% for the second.

Going from `CCCCCCCCCCCCC(NC(C)=O)(C(=O)OCC)C(=O)OCC` to `N#CC1(NC(=O)COC(=O)CCN=C2NS(=O)(=O)c3ccccc32)CCCCC1`, the activation falls from 1.74% to 0.35%.

Going from `O=C(c1cccnc1)N1CCN(S(=O)(=O)c2cccs2)CC1` to `Fc1ccc(NC(=S)N2CCc3[nH]c4ccccc4c3C2)cc1`, the activation rises from 0.18% to 4.05%.

First: CC1(C)C2CC[C@]3(C)C(CC=C4[C@@H]5C[C@@](C)(CO)CC[C@]5(C(=O)O)CC[C@]43C)[C@@]2(C)CC[C@@H]1O (stereo not given in full)
Second: CC1(C)CC[C@]2(C(=O)O)CC[C@]3(C)C(=CCC4[C@@]5(C)CC[C@H](O)C(C)(C)C5[C@H](O)C[C@]43C)[C@@H]2C1 (stereo not given in full)
The activation of the first is lower: 0.42% for the first, 2.18% for the second.

Going from `O=C(OCCN=C1NS(=O)(=O)c2ccccc21)c1cccc([N+](=O)[O-])c1` to `CC(=O)Nc1ccccc1Sc1ccc2c3c(cccc13)C(=O)N(c1ccc(C)cc1)C2=O`, the activation falls from 1.88% to -0.75%.

Compared with `CC(C)C(=O)Nc1cccc(NC(=S)NC(=O)C(c2ccccc2)c2ccccc2)c1`, `CCNC(=S)NNC(=O)Cc1ccccc1` is lower in activation: 4.03% for the first, 1.03% for the second.

`Cc1ccc(OS(=O)Nc2cccc3nccnc23)cc1` (stereo not given) was tested, and the activation was 0.23%.

With `COc1ccc(C(=O)NC(=S)NNC(=O)c2c(-c3ccccc3)noc2C)cc1` the activation was 46.7% (active).
With `Cc1onc(-c2ccccc2)c1C(=O)NNC(=S)NC(=O)c1ccc(F)cc1` the activation was 32.9% (active).
For `CCOc1cc(/C=C(\C#N)c2nc(-c3cccs3)c(NC(C)=O)s2)ccc1O`, the activation was 23.4% (active).
For `CCCc1ccc(OCC(=O)NNC(=S)NC(=O)c2ccco2)cc1`, the activation was 31.6% (active).
`CC(Oc1ccc2ccccc2c1)C(=O)NNC(=S)NC(=O)c1ccco1` (stereo not given) was tested, and the activation was 33.9% (active).
`Cc1nc(C(=O)NCc2ccccc2)sc1C1(C)CC(c2cccnc2)=NO1` (stereo not given) was tested, and the activation was 21.7% (active).
`CC(=O)Oc1ccccc1C(=O)Nc1ncc([N+](=O)[O-])s1` was tested, and the activation was 20% (active).
`CCC(C(=O)Nc1ccc(C(C)C)cc1)c1ccccc1` (stereo not given) was tested, and the activation was 41.5% (active).
`C=CCOc1cccc(C2C(C(=O)c3ccc(C)o3)=C(O)C(=O)N2c2nnc(C)s2)c1` (stereo not given) was tested, and the activation was 47.7% (active).
`COc1cc(OC)cc(C(=O)N[C@H](C(=O)OCC(=O)NC(C)c2ccccc2)C(C)C)c1` (stereo not given in full) was tested, and the activation was 76.7% (active).
For `N#C/C(=C/c1ccc(N2CCCCC2)o1)C(=O)NCCc1c[nH]c2ccccc12`, the activation was 27.2% (active).
In the case of `O=C(CCCN1CCc2[nH]c3ccc(F)cc3c2C1)c1ccc(F)cc1`, the activation is reported as 24.7% (active).
With `CC1(C)CC[C@@]2(C(=O)O)C(C1)C1=CCC3[C@@]4(C)CC[C@H](O)C(C)(C)C4CC[C@@]3(C)[C@]1(C)C[C@H]2O` (stereo not given in full) the activation was 30.7% (active).
For `O=C(CCCN=C1NS(=O)(=O)c2ccccc21)OCC(=O)c1ccc(F)c(F)c1`, the activation was 30.8% (active).
In the case of `CN(C(=O)CN(CCO)CC(=O)N(C)C(C)(C)Cc1ccccc1)C(C)(C)Cc1ccccc1`, the activation is reported as 50.2% (active).
With `CCCCC(=O)NNC(=S)NC(=O)C(c1ccccc1)c1ccccc1` the activation was 68.1% (active).
For `CN1C(=O)c2cccc3c(N)ccc(c23)C1=O`, the activation was 84.9% (active).
For `Cc1nn(C)cc1N1C(=O)c2cccc3c(N)ccc(c23)C1=O`, the activation was 70.2% (active).
With `CN(C)CCCN(C(=O)c1ccc(S(=O)(=O)N2CCCCCC2)cc1)c1nc2ccc(Br)cc2s1` the activation was 20.8% (active).
